Experiment [1] is described as follows: Confirmation and Secondary Assay for Modulators of Hemoglobin Beta Chain Splicing at IVS2 654 locus (AID 910).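 Further: HeLa cells stably carrying EGFP split by mutant beta-globin IVS2-654 intron; % of control where 0% means no effect.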 In outline: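 HeLa cells stably expressing EGFP interrupted by β-globin IVS2-654 intron, seeded overnight in Opti-MEM/2% FCS, then treated 2 days at 37 °C. Restored splicing read as total peak GFP intensity per well by laser scanning cytometry (488 nm excitation, 500–520 nm emission); 500 nM antisense PNA as control.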

A short description of experiment [2]: Confirmation and Secondary Assay for Modulators of Hemoglobin Beta Chain Splicing at IVS2 705 locus (AID 930).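 Further: HeLa cells stably expressing the EGFP-705 splicing reporter; GFP fluorescence per well restored by corrected splicing of the IVS2-705 intron in EGFP; % of control where 0% means no effect.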 In outline:
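Secondary splice-site specificity test uses HeLa expressing CMV-driven EGFP interrupted by IVS2-705; cells were treated 2 days at 37C with 500 nM antisense PNA as positive control.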

A short description of experiment [3]: qHTS Assay for Lipid Storage Modulators (AID 1519; calls by dose curve). As to conditions: Drosophila S3 cells, BODIPY lipid droplet/cell ratio, laser cytometry, cells loaded with oleic acid; for activity change, negative = inhibition: at 57.5 µM (top of the series). In outline: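 Cells seeded at 5,000 per well were treated with compounds over a concentration series and loaded with oleic acid (400 uM, as added). Lipid droplet fluorescence (488 nm excitation, 500-530 nm channel) was read by laser-scanning cytometry and normalized to 20 uM Triacsin C.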
Background: Quantitative high-throughput screening tests each substance at several concentrations.

Experiment [4] deals with Rap guanine nucleotide exchange factor 3 (Homo sapiens) (UniProt O95398). As to the kind of experiment: Confirmatory qHTS for antagonist of cAMP-regulated guanine nucleotide exchange factor 3 (EPAC1) (AID 1645880).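 Further: plate controls were DMSO only for no effect and full effect of the ATA control for full effect; nearly all actives have a fitted effect of over 55% in size.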 In outline: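 Released BODIPY-GDP fluoresces less than Rap1-bound BODIPY-GDP; the signal is followed at 480/540 nm at 5-min intervals over 30 min, after 5 min at room temperature. Reactions contain 100 nM EPAC1, 250 nM RAP1B-BODIPY-GDP and 50 uM GDP; results are normalized to ATA and DMSO.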

The target is the same in experiment [5]. As to the kind of experiment: Confirmatory qHTS for agonist of cAMP-regulated guanine nucleotide exchange factor 3 (EPAC1) (AID 1645881). Further: nearly all actives have a fitted effect of over 75% in size. Further: potency means the concentration at half of the fitted maximal effect.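 On activation: EPAC1 catalysed release of BODIPY-GDP from Rap1B seen as fluorescence loss; 100% = effect of cAMP agonist control.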
Experiment [6] has as its target Rap guanine nucleotide exchange factor 4 (Homo sapiens) (UniProt Q8WZA2). As to the kind of experiment: Confirmatory qHTS for agonist of cAMP-regulated guanine nucleotide exchange factor 4 (EPAC2) (AID 1645884).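 Further: nucleotide exchange releases bodipy-GDP from Rap1 and this lowers its fluorescence; nearly all actives have a fitted effect of over 65% in size.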 Further: potency means the concentration at half of the fitted maximal effect.
Experiment [7] shares this target. As to the kind of experiment: Confirmatory qHTS for antagonist of cAMP-regulated guanine nucleotide exchange factor 4 (EPAC2) (AID 1645885). Further: nearly all actives have a fitted effect of over 25% in size. Further: potency means the concentration at half of the fitted maximal effect.
Experiment [8] concerns the target Cytochrome P450 3A4 (Homo sapiens) (UniProt P08684). As to the kind of experiment: qHTS Assay for Activators of Cytochrome P450 3A4 (AID 885). Further: nearly all actives have a fitted effect of over 65% in size. In outline:
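Activators are scored by enhanced luminescence from CYP3A4 conversion of luciferin-PPXE (25uM, equal to KM) to luciferin, after 60 min at RT with an NADPH-regenerating system.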

For experiment [9] the target is unchanged. Put plainly: qHTS Assay for Inhibitors and Substrates of Cytochrome P450 3A4 (AID 884). Further: nearly all actives have a fitted effect of over 50% in size. Further: potency means the concentration at half of the fitted maximal effect. In outline: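 Luminescent readout of luciferin produced by CYP3A4 (20 nM) dealkylation of Luciferin-PPXE, 25 uM (its KM). NADPH-driven reaction ran 60 min at RT after 10 min compound preincubation; data scaled to 57 uM ketoconazole as 100% inhibition.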
Experiment [10] deals with Ubiquitin carboxyl-terminal hydrolase 1 (Homo sapiens) (UniProt O94782). Put plainly: Inhibitors of USP1/UAF1: Pilot qHTS (AID 504865).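 Further: rhodamine fluorescence freed from ubiquitin-rhodamine substrate followed over time; top concentration of the series differs between compounds; on the % scale 0 is the no-effect control and ±100 the full control effect; nearly all actives have a fitted effect of over 35% in size.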 In outline:
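USP1/UAF1 complex at 1 nM preincubated 15 min at room temperature with compound, then Ub-Rho substrate added at 150 nM final. Fluorescence (480/540 nm) read kinetically in 50 mM HEPES pH 7.8, 0.5 mM EDTA, 1 mM TCEP, 0.1 mg/ml BSA, 0.01% Tween-20.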

The target in experiment [11] is Lysosomal acid glucosylceramidase (Homo sapiens) (UniProt P04062). Put plainly: Glucocerebrosidase-p2 (AID 348; in the data active means potency below about 10 µM; further: potency means the concentration at half of the fitted maximal effect). The settings on record: purified GBA, blue fluorogenic substrate, 40 min. In outline: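 Normal human glucocerebrosidase (0.2 nM) with blue fluorogenic substrate (80 uM final) in citrate/phosphate pH 5.9 with 10mM sodium taurocholate, 0.01% tween-20; 40 min RT, NaOH/glycine stop; fluorescence Ex 365/Em 440; AC50 from a titration from 0.6 nM upwards.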

Experiment [12] in a line: AP1 Signaling Pathway (AID 357; active means well fitted curve in either direction with a large enough effect, not every such curve was filed as active;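 further: ME-180 reporter cells stimulated with EGF at its EC50 level; on the % scale 0 is the no-effect control and ±100 the full control effect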). As to conditions: ME-180 AP-1-bla reporter, EGF-induced, beta-lactamase ratio, 5 h; at 7.69 µM (top of the series) unless noted. In outline:
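A ratiometric CCF4 readout (405 nm excitation; 460 and 530 nm emission) quantified AP-1-driven beta-lactamase in ME-180 cells after 5 h with compound and EC50 EGF; AC50 values were derived for activators and inhibitors.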

In experiment [13] the target is Cytochrome P450 1A2 (Homo sapiens) (UniProt P05177). As to the kind of experiment: p450-cyp1a2 (AID 410; calls by dose curve; further: potency means the concentration at half of the fitted maximal effect). In outline:
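20nM CYP1A2, 100uM Luciferin-ME (=Km), 100mM KPO4; cpd 10 min RT; +NADPH regen, 60 min RT; stop/detect 20 min; luminescence. Normalized to furafylline 57 uM = full inhibition.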

Experiment [14] can be described thus: NFAT Signaling Pathway (AID 444; active means well fitted curve in either direction with a large enough effect, not every such curve was filed as active;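 further: carbachol stimulus at about its EC50 of 1 µM final; on the % scale 0 is the no-effect control and ±100 the full control effect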). As to conditions: Jurkat NFAT-bla M1, carbachol, beta-lactamase ratio, 5 h; at 7.69 µM (top of the series) unless noted. In outline: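 Jurkat cells with NFAT-driven β-lactamase reporter and co-expressed M1 receptor, stimulated with carbachol (final 1 uM, ~EC50), compound titration, 5 h at 37 °C. CCF4 loaded 1 h at RT; 460/530 nm ratio gave %activity and AC50.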

Experiment [15] can be described thus: Stat Signaling Pathway (AID 446; active means well fitted curve in either direction with a large enough effect, not every such curve was filed as active;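 further: ME-180 cervical cancer cells given 40 pM IL-6 alongside compound; SIE-controlled beta-lactamase reporter measured as 460/530 nm FRET emission ratio; on the % scale 0 is the no-effect control and ±100 the full control effect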). As to conditions: ME-180 (cervical carcinoma) SIE beta-lactamase reporter, IL-6 stimulated, 5 h; at 7.69 µM (top of the series) unless noted. In outline: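 Emission at 460 and 530 nm (excitation 405 nm) reports SIE-controlled beta-lactamase in ME-180 cells. Cells received compound with 40 pM IL-6 for 5 hrs at 37 C; data scaled between 300 pM IL-6 and 125 nM JAK-inhibitor controls.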

In experiment [16] the target is Glucocorticoid receptor (Homo sapiens) (UniProt P04150). Put plainly: GR-GFP Redistribution (AID 450;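 active means compounds whose dose series gives a full or clear partial fitted curve of increased nuclear translocation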; further: potency means the concentration at half of the fitted maximal effect). The settings on record: U2OS GR-GFP nuclear translocation, laser cytometry, 2 h.
For experiment [17] the target is unchanged. As to the kind of experiment: GR-EFC Redistribution (AID 451; calls by dose curve; further: potency means the concentration at half of the fitted maximal effect). The settings on record: CHO-K1 GR-EFC translocation, beta-gal luminescence, 2 h. In outline:
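CHO-K1 cells expressing nuclear EA and GR-ED fragments of b-gal; compounds titrated up to 46 uM final, 2 h at 37 C. GR nuclear translocation read as complemented b-gal luminescence after 1 h RT detection.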

For experiment [18], the target named is Mitogen-activated protein kinase 10 (Mus musculus) (UniProt Q61831). As to the kind of experiment: JNK3 AlphaScreen Assay (AID 530; active means well fitted curve in either direction with a large enough effect, not every such curve was filed as active;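 further: kinase came from lysate of stimulated human HepG2 cells; signal reports phosphorylation of biotinylated GST-cJun 1-79 at Ser73 with 10 µM ATP; on the % scale 0 is the no-effect control and ±100 the full control effect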). In outline:
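HepG2 lysate (IL-1b/TNFa pre-activated) + biotin-GST-cJun 1-79 + anti-pSer73 cJun; cpd titration, 15 min RT; ATP 10 uM start; Tris pH 7.6, MgCl2, DTT, vanadate; beads in EDTA buffer; AlphaScreen.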
A general note: Alpha assays give light when donor and acceptor beads are brought close together.

In experiment [19] the target is 3',5'-cyclic-AMP phosphodiesterase 4B (Homo sapiens) (UniProt Q07343). Put plainly: qHTS Assay for Inhibitors of PDE-IV (AID 607; active means well fitted activation curve with a large enough effect in the main read-out, with a control signal flat, not every such curve was filed as active; further: % of control where 0% means no effect). In outline:
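The readout is membrane depolarisation from a cAMP-sensing CNG channel, detected with a potential dye at ex 535/em 590. Cells were HEK293-derived (endogenous PDE-IV) at 1000 cells/well, titrated up to 22.9 uM final.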

Where [20] appears, read: measured here: cell count channel max response.
The mark [21] stands for this setting: measured here: lipid channel max response.

Results filed as inconclusive are left out. Activity calls are given as the source filed them. Unless noted, the call rests on the fitted dose curve; in most records, active means well fitted curve in the direction sought with a large enough effect; inconclusive means small, poorly fitted or top-dose-only effect, or another doubt; inactive means no such curve, though single readings can be large; an effect the other way counts as inactive or inconclusive. Some results are limits rather than exact numbers.

Glucocorticoid receptor (Homo sapiens), sequence (P04150 whole entry, looked up): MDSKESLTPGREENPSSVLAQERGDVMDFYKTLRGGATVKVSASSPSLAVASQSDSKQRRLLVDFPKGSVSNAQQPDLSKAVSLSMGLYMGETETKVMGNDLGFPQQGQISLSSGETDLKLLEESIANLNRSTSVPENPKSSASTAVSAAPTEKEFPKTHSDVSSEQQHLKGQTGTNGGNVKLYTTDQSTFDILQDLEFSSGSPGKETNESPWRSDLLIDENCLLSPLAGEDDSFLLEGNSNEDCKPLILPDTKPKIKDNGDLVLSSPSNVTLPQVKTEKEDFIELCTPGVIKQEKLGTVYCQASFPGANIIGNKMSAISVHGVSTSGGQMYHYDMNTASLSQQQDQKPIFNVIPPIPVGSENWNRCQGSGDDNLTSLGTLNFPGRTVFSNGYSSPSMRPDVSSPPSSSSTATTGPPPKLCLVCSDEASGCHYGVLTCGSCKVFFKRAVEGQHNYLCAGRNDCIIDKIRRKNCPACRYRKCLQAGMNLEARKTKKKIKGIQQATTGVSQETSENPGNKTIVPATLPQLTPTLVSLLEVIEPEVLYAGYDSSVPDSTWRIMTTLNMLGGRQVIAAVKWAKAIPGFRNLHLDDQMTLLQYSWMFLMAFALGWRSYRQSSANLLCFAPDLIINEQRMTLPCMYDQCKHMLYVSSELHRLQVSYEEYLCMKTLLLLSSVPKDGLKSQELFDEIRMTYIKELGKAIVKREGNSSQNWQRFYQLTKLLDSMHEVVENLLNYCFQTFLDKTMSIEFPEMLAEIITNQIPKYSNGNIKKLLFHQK
Cytochrome P450 3A4 (Homo sapiens), sequence (P08684 whole entry, looked up): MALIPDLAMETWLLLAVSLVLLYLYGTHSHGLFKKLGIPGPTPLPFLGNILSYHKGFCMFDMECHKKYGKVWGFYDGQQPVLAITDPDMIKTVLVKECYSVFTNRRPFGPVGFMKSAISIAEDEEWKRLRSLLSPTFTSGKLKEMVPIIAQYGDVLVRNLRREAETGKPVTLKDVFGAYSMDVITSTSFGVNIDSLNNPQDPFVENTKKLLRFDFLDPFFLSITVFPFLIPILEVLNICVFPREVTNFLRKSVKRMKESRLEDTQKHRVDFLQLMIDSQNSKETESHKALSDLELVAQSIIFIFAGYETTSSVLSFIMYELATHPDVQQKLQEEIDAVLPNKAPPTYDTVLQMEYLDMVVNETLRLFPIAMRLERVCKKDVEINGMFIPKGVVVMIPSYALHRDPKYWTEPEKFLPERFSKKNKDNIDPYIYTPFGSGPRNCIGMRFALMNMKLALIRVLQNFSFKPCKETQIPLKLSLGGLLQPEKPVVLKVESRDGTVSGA
Rap guanine nucleotide exchange factor 3 (Homo sapiens), sequence (O95398 whole entry, looked up): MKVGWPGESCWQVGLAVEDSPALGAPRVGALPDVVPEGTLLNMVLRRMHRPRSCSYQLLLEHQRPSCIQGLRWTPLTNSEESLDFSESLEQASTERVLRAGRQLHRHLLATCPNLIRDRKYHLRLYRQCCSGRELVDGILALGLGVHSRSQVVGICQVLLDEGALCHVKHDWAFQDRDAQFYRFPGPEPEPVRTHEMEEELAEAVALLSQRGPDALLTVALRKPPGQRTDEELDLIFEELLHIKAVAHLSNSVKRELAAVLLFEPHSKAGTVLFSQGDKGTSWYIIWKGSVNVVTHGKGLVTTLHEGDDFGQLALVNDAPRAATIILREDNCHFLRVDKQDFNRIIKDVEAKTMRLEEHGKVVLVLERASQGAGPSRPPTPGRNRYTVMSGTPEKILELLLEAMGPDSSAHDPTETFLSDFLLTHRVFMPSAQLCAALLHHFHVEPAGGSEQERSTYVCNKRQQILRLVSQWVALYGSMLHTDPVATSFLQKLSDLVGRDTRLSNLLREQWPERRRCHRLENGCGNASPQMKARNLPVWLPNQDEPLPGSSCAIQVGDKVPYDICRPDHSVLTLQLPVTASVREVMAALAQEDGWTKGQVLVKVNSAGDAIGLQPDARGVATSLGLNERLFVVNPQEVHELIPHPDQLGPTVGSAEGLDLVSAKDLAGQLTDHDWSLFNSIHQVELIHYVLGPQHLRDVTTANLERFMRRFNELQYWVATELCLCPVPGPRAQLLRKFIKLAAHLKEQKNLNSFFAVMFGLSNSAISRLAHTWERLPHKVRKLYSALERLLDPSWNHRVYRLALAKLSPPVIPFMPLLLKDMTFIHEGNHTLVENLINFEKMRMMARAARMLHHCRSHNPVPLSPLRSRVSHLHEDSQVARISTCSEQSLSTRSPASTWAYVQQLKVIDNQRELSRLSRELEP
Rap guanine nucleotide exchange factor 4 (Homo sapiens), sequence (Q8WZA2 whole entry, looked up): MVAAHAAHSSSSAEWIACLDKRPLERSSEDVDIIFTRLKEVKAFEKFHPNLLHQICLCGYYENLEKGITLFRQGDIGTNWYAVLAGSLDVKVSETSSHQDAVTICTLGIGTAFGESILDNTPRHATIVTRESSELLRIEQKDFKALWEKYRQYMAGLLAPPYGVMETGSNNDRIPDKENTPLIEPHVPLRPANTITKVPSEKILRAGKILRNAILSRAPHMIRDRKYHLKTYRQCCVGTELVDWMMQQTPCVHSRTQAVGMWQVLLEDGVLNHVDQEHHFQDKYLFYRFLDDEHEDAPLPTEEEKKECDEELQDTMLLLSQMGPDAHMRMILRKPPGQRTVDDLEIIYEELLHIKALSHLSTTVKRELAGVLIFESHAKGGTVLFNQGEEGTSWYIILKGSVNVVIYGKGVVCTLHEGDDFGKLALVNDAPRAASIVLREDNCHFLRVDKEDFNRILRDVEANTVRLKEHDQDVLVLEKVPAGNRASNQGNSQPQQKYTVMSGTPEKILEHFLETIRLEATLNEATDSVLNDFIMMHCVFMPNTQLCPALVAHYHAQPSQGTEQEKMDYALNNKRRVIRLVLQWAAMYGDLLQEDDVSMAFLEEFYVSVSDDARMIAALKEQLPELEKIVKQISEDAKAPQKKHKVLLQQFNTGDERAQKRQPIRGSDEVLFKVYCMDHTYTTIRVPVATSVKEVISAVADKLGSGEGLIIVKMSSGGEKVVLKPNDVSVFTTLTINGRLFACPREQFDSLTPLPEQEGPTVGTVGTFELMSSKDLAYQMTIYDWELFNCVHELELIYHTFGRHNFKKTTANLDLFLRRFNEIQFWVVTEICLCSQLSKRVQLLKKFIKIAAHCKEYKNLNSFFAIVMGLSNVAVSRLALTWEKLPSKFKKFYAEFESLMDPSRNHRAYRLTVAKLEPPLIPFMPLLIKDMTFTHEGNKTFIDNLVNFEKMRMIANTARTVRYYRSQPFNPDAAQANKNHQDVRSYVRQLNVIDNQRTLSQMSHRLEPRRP
Cytochrome P450 1A2 (Homo sapiens), sequence (P05177 whole entry, looked up): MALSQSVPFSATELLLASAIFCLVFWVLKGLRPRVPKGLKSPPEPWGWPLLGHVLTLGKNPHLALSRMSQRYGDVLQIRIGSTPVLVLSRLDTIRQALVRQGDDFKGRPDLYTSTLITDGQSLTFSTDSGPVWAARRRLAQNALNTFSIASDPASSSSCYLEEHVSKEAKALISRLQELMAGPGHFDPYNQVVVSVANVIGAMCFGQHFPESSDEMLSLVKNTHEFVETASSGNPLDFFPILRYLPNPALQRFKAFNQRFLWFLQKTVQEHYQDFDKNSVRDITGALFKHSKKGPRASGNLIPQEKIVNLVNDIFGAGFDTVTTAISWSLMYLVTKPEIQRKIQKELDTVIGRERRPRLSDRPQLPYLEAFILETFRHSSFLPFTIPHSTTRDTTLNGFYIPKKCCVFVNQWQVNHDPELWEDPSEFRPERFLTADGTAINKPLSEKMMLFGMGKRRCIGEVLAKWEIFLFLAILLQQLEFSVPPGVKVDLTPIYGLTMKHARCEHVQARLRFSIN
Lysosomal acid glucosylceramidase (Homo sapiens), sequence (P04062 whole entry, looked up): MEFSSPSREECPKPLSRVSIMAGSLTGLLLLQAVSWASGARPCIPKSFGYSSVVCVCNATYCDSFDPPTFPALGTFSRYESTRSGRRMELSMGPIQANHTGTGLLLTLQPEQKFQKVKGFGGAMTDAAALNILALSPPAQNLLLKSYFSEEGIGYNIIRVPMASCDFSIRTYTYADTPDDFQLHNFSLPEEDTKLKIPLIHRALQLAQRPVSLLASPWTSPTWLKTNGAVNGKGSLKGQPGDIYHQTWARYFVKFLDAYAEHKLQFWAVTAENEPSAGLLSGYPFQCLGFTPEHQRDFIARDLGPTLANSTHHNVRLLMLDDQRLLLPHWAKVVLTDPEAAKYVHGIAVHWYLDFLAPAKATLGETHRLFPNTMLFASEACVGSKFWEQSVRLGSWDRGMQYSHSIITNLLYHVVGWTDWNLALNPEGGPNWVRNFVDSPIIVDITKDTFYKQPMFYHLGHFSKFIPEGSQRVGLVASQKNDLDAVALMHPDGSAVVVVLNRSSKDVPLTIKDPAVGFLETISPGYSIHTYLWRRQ
Ubiquitin carboxyl-terminal hydrolase 1 (Homo sapiens), sequence (O94782 whole entry, looked up): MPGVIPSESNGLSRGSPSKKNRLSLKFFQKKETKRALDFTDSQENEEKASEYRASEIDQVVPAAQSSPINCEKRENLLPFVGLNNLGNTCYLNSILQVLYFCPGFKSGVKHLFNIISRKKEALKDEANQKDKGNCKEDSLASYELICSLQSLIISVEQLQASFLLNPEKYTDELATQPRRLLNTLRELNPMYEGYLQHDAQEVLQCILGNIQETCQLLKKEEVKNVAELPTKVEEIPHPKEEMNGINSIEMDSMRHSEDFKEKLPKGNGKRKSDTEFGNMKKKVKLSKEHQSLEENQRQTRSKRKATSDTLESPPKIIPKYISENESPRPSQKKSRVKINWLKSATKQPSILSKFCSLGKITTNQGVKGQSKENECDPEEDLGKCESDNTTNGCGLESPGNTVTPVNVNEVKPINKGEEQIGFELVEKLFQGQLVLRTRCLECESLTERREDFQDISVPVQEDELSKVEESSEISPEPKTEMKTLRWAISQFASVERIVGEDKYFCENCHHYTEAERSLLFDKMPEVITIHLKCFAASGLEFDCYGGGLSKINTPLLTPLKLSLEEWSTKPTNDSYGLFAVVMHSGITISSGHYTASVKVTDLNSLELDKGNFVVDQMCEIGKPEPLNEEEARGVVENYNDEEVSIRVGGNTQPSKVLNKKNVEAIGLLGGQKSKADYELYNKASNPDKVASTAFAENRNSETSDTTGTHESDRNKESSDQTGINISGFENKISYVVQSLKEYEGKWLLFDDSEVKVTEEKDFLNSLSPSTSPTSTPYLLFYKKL

`CC(=O)Oc1ccc2c(c1)CCC1C2CC[C@]2(C)C(OC(C)=O)CCC12` (some centres undefined): the Potency entry in experiment [1], in experiment [4], in [5], in experiment [6] and in [7] was “inactive” throughout. For the same compound, the result in [2] was inactive. Also, the activity change, negative = inhibition in [3] was -2.53% (inactive). Further, the max response in experiment [3] (setting [20]) stood at 4%; in [3] (setting [21]) it was 4.34%.

As for `CC(=O)OC1CCC23CC1(C)CCC2C(C)(C)CC3OC(C)=O` (centres undefined), the Potency result in experiment [8], in experiment [1], in [4], in [5] and in [6] was “inactive” throughout. Besides, the call in experiment [2] was inactive. In addition, the activity change, negative = inhibition in experiment [3] is 2.71% (inactive). The max response amounted to 3.38% in [3] (setting [20]) and 6.37% in experiment [3] (setting [21]). Further, the Potency in experiment [7] is 39.3 µM (active).

Take `N[C@H](C(=O)O)C(O)C(O)C(O)CO` (some centres undefined): the Potency entry in experiment [9], in experiment [1], in experiment [10], in experiment [4], in experiment [5] and in experiment [6] was “inactive” in each case. Moreover, in [7], the Potency result is “inactive”. In addition, in [2], the compound was classed as inactive. Further, the activity change, negative = inhibition in experiment [3] is 2.74% (inactive). In addition, the max response is -0.517% in [3] (setting [20]) and 3.07% in [3] (setting [21]).

`COc1cccc(-c2cncnc2NCc2ccc(OC)cc2OC)c1`: the Potency in experiment [11] is > 11.4 µM (inactive); in [13], 3.98 µM (active); in experiment [16] it was > 46 µM (inactive); in [17], > 46 µM (inactive); in experiment [9], 0.501 µM (active); in experiment [7], 44.1 µM (active). Also, the activity change, negative = inhibition in [12] was -7.15% (inactive); in experiment [14], -10.1% (inactive); in experiment [3], 7.71% (inactive). Moreover, in experiment [15], the activity, negative = inhibition was -6.14% (inactive). For the same compound, the Potency result in [18], in [8], in experiment [1], in experiment [5] and in [6] was “inactive” throughout. Further, in experiment [2], the compound was called inactive. Besides, the results for the max response in experiment [3] (setting [20]) and in experiment [3] (setting [21]) were 3.12% and 8.96%, respectively.

For the compound `COc1ccc(-c2nc3cnc(Nc4cccc(OC)c4)nc3n(CCC#N)c2=O)cc1`, the Potency in experiment [11] is > 11.4 µM (inactive); in experiment [13], 6.31 µM (active); in [17] it was > 46 µM (inactive); in experiment [9], 3.98 µM (active); in experiment [5] it was 70.6 µM (active); in [6] it was 70.6 µM (active). The activity change, negative = inhibition in experiment [14] is -19.2% (inactive); in experiment [3] it was -18.1% (inactive). In addition, the activity, negative = inhibition in experiment [15] is -10% (inactive). Moreover, the Potency entry in experiment [18], in experiment [19], in experiment [8], in experiment [4] and in experiment [7] was “inactive” throughout. Moreover, the max response in [3] (setting [20]) is 16.5%; in [3] (setting [21]) it was -2.36%.

For `CN(Cc1ccco1)c1nc(-c2ccccc2Cl)nc2ccccc12`, the activity change, negative = inhibition in experiment [12] is 16.9% (inactive); in experiment [14], -23.4% (inactive); in experiment [3], 11.9% (inactive). Also, the activity, negative = inhibition in experiment [15] was 21.7% (inactive). Also, the Potency in experiment [17] is > 46 µM (inactive). Moreover, the Potency result in [18], in [1], in experiment [4], in experiment [5] and in experiment [6] was “inactive” in each case. Moreover, in experiment [2], the call was inactive. Besides, the max response in experiment [3] (setting [20]) worked out at 14.1%; in experiment [3] (setting [21]), 24.3%.

Consider `CC1(C)C=CC(=O)[C@]2(C)C1CC(=O)[C@]1(C)C2CC[C@@]2(C)C(c3ccoc3)OC(=O)C3OC321` (some centres undefined), for which, in [9], the Potency is 2 µM (active). Moreover, the Potency entry in experiment [8], in [1], in experiment [10], in experiment [4], in experiment [5] and in [6] was “inactive” throughout. Also, in experiment [7], the Potency result was “inactive”. In addition, the outcome in [2] was inactive. For the same compound, the activity change, negative = inhibition in experiment [3] was -11.5% (inactive). Besides, the max response is -7.57% in experiment [3] (setting [20]) and -18.1% in experiment [3] (setting [21]).
